These results are taken from PubChem BioAssay AID624296 (National Center for Advancing Translational Sciences (NCATS), 2012).

The whole screen tested about 350,000 compounds, of which about 9,900 (2.8%) were called active. About 15% were inconclusive and are not listed. Calls follow the shape of the dose curve; as a rule, active = well fitted activation curve with a large enough effect; inconclusive = small, poorly fitted or top-dose-only effect; inactive = no such curve, though single readings can be large or run the other way. What follows is part of a selection rich in actives, with near analogues and random picks from the rest. Entries that show only a call come without a potency.
Potency is read from the fitted curve at half-maximal effect.

The nature of this experiment: A quantitative high throughput screen for small molecules that induce DNA re-replication in MCF 10a normal breast cells. Also: nearly all actives have a fitted effect of over 50% in size. The note with it: MCF 10A DNA re-replication, Hoechst nuclear intensity, 48 h; series mostly up to 46.1 µM.
For the molecule `OCC[C@H]1C[C@@H](O)[C@H](O)[C@]2(OCCCc3ccccc32)O1`, the Potency entry was “inactive”.
The same measure, in the same setting: in the case of `Cc1ccc2c(O)c(Cc3ccccc3)c(=O)[nH]c2n1` it was “inactive”; in that of `CC(OC(=O)c1cc2ccccc2o1)C(=O)Nc1ccc(N2CCOCC2)cc1` (configuration not stated), “inactive”; in that of `CC1CCCCC1NC(=O)Cn1c(=O)cnc2ccccc21` (configuration not stated), “inactive”.
Still for that read-out and setting: in the case of `O=C(Cn1cnc2c(OCc3ccccc3)ncnc21)NCCCn1ccnc1` it was “inactive”; in that of `c1ccc(CCc2ccccn2)cc1`, “inactive”; in that of `COc1ccc(C(=O)Nc2cccc(S(C)(=O)=O)c2)cc1`, “inactive”.
With `O=c1nc(NO)ccn1C1CCCO1` (configuration not stated), the Potency entry is “inactive”.
The same measure, in the same setting: in the case of `COc1ccc(OC)c(/C(C)=N\NC(=O)c2cc3cc(Cl)ccc3n2C)c1` it was 14.6 µM (active); in that of `CCOC(=O)C1=CN(Cc2ccc(Br)cc2)S(=O)(=O)N(C)C1C` (configuration not stated), “inactive”.
Same read-out and setting: in the case of `Cc1cc(C)nc(N/N=C/c2ccncc2)n1` it was “inactive”.
As to `CCOC(=O)c1ccccc1NC(=O)COC(=O)C(Cc1c[nH]c2ccccc12)NC(C)=O` (configuration not stated), the Potency result is “inactive”.
The same measure, in the same setting: with `O=C(COC(=O)c1n[nH]c2ccccc12)Nc1ccccc1Br` the entry was “inactive”.
Take `CCCSc1ccc([C@H]2N[C@@](Cc3ccccc3)(C(=O)OC)[C@H]3C(=O)N(C)C(=O)[C@@H]23)cc1`: the Potency result was “inactive”.
Turning to `Cc1ccccc1-n1c(C)cc(/C=C2\NC(=O)NC2=O)c1C`, the Potency was 25.9 µM (active).
On the same count and under the same terms, with `COc1ccc(/C=C/C(=O)Nc2ccc(C)cc2)cc1S(=O)(=O)N1CCOCC1` the entry was “inactive”; with `CC1CCN(C(=S)c2cccc([N+](=O)[O-])c2)CC1`, “inactive”.
The same measure, in the same setting: in the case of `Cc1cc([N+](=O)[O-])c(=O)[nH]c1C` it was “inactive”; in that of `Cc1ccccc1N1CCN(C(=O)c2cccnc2)CC1`, “inactive”.
On the same count and under the same terms, with `Cc1nc2sc(C(=O)c3ccccc3)c(N)c2c2c1CCCC2` the figure was 14.6 µM (active); with `O=C(CSc1nc2ccccc2c(=O)[nH]1)Nc1nc(-c2ccc(Br)cc2)cs1`, “inactive”; with `Cc1ccc(NC(=O)CC2S/C(=N/N=C3\CCCc4ccccc43)NC2=O)cc1` (configuration not stated), 14.6 µM (active).
For `O=C1c2ccccc2C2=Nc3ccccc3SC(c3ccccc3F)C12` (configuration not stated), the Potency is 6.51 µM (active).
Still for that read-out and setting: in the case of `COc1ccc(CCNC(=O)COC(=O)Cc2cccc(F)c2)cc1` it was “inactive”.
Same read-out and setting: in the case of `CCCC(=O)n1nc(-c2ccccc2)nc1N` it was “inactive”.
On to `O=C1COc2ccc(C(=O)COC(=O)CCOc3ccccc3)cc2N1`, for which the Potency result is “inactive”.
The same measure, in the same setting: in the case of `CCOc1ccc(OCC)c(NC(=O)CCS(=O)(=O)c2ccc(C)cc2)c1` it was “inactive”; in that of `Cc1cccc(COc2ccccc2/C=N/Nc2ccc([N+](=O)[O-])cc2)c1`, 10.3 µM (active); in that of `CCN(c1ccccc1)S(=O)(=O)c1ccc(OCC(=O)N2CCCC2)cc1`, “inactive”.
Same read-out and setting: with `CCn1c(SCC(=O)Nc2nccs2)nnc1-c1ccco1` the entry was “inactive”; with `O=C(CSc1n[nH]c(=O)n1-c1ccccc1)Nc1ccccc1C(F)(F)F`, “inactive”.
Same read-out and setting: in the case of `Cc1cc(N2CCN(S(=O)(=O)c3ccc(C)c(C)c3)CC2)c2ccccc2n1` it was 10.3 µM (active); in that of `CCC(C)C1(C2CCCC2)NC(=O)NC1=O` (configuration not stated), “inactive”; in that of `Cc1ccc(NC(=O)C(C)OC(=O)C2CC3CCCC(C2)C3=O)cc1S(=O)(=O)N1CCOCC1` (configuration not stated), “inactive”.
For `N#CCc1c[nH]c2ccc([N+](=O)[O-])cc12`, the Potency result was “inactive”.
Still for that read-out and setting: with `COc1cccc2sc(N(CCCN(C)C)C(=O)CCS(=O)(=O)c3ccccc3)nc12` the figure was 6.51 µM (active); with `O=S(=O)(c1ccc(SCc2ccc(Br)cc2)nc1)N1CCOCC1`, “inactive”; with `CCOC(=O)C1=C(CN2CCc3ccccc32)NC(=O)NC1c1cccc([N+](=O)[O-])c1` (configuration not stated), “inactive”.
On the same count and under the same terms, in the case of `CC1(C)CC(=O)C=C(c2cccc3c2Oc2ccccc2S3)C1` it was “inactive”.
Same read-out and setting: in the case of `COc1ccc(NS(=O)(=O)c2cc(NC(=O)COc3ccccc3F)ccc2OC)cc1` it was “inactive”.
For `Cc1nc2ccccc2c(=O)n1Cc1ccc([N+](=O)[O-])cc1`, the Potency entry is “inactive”.
For the molecule `O=C(NCc1ccc2c(c1)OCO2)c1ccc(Cl)s1`, the Potency result is “inactive”.
Regarding `COc1ccc(Cn2c(=S)[nH]c3cc(C(=O)NCCCN4CCOCC4)ccc3c2=O)cc1`, the Potency entry is “inactive”.
Same read-out and setting: in the case of `COc1ccccc1/C=N/Nc1nc(C)c(C(C)=O)s1` it was “inactive”; in that of `CCC(C(=O)NC1CCCCC1)N(C(=O)c1snc(C(N)=O)c1N)c1ccc(OC)cc1OC` (configuration not stated), “inactive”; in that of `CN1C(=O)c2ccc(NC(=O)c3c(F)c(F)c(F)c(F)c3F)cc2C1=O`, “inactive”.
Still for that read-out and setting: in the case of `O=[N+]([O-])c1ccc(COc2ccccc2CN2CCOCC2)cc1` it was “inactive”.
Still for that read-out and setting: in the case of `COc1cc(SC)ccc1C(=O)NNC(=O)C1COc2ccccc2O1` (configuration not stated) it was “inactive”; in that of `COc1cc(OC)cc(-c2c(C#Cc3ccsc3)c3cc(-c4ccc(OC)cc4F)ccc3n2C)c1`, 0.326 µM (active); in that of `O=C(CSc1ccccc1)Nc1cccc(S(=O)(=O)N2CCCCC2)c1`, “inactive”.
Consider `O=C(COc1ccc(Cl)cc1Cl)N/N=C/c1ccccn1`, for which the Potency result was “inactive”.
Still for that read-out and setting: in the case of `COc1ccccc1-n1nnnc1S(=O)(=O)Cc1ccc(Cl)cc1` it was 16.4 µM (active).
On the same count and under the same terms, with `COc1cccc(C(=O)Nc2ccc(NC(=O)c3ccco3)cn2)c1` the entry was “inactive”.
Still for that read-out and setting: with `O=C(OC12CC3CC(CC(C3)C1)C2)c1ccc(NCc2cc(O)ccc2O)cc1` the entry was “inactive”; with `CCOC(=O)c1c(NC(=O)c2ccc(S(=O)(=O)N(C)CC3CCCO3)cc2)sc2c1CC(C)(C)NC2(C)C` (configuration not stated), “inactive”.
On to `CC(C)(C)c1ccc(C(=O)NCC(=O)OCN2C(=O)c3ccccc3C2=O)cc1`, for which the activity, positive = re-replication is -182% [at 0.0737 µM] (inactive).
Take `Cn1cc(C2OC(=O)c3ccccc32)c2ccccc21` (configuration not stated): the Potency entry was “inactive”.
Still for that read-out and setting: in the case of `COc1ccc([C@H]2CC(=O)C=C(c3ccc(CO)cc3)C2)cc1` it was “inactive”; in that of `Nc1nonc1-n1nnc(C(=O)N/N=C/c2cc(Br)ccc2O)c1CSC1=NCCS1`, 10.3 µM (active).
Same read-out and setting: with `CCC1([N+](=O)[O-])COC(c2ccc(C(C)C)cc2)OC1` (configuration not stated) the entry was “inactive”.
On the same count and under the same terms, in the case of `Cc1ccc(C)c(C(=O)COC(=O)Cn2[nH]c(=O)c3ccccc3c2=O)c1` it was “inactive”; in that of `CC(C)Sc1nc(N)nc2c1ncn2C1OC(CO)C(O)C1O` (configuration not stated), “inactive”; in that of `COc1ccc(CCn2c(=N)c(C(=O)NCc3ccco3)cc3c(=O)n4cccc(C)c4nc32)cc1`, 18.4 µM (active).
Turning to `COc1cc(COCC(O)CN2CCN(Cc3ccc4c(c3)OCO4)CC2)cc(OC)c1OC` (configuration not stated), the Potency entry was “inactive”.
The same measure, in the same setting: in the case of `c1ccc(-c2nnc(N3CCOCC3)c3ccccc23)cc1` it was “inactive”; in that of `CCCN(CC(=O)Nc1ccccc1C)C(=O)c1cc(=O)[nH]c2ccccc12`, “inactive”; in that of `O=C(Nc1ccccc1N1CCCCC1)c1ccc2nccnc2c1`, 20.6 µM (active).
On the same count and under the same terms, with `O=C(OCc1ccc(Br)cc1)c1cccc(-c2nnc(-c3ccccc3)o2)c1` the entry was “inactive”.
On the same count and under the same terms, with `CCOc1ccccc1N(CC(=O)Nc1ccccc1C(=O)OC)S(C)(=O)=O` the entry was “inactive”; with `COc1cccc(NC(=O)CN(C)C(=O)/C=C/c2cc(OC)ccc2OC)c1`, “inactive”; with `COc1ccc(NC(C)=O)cc1NC(=O)CN1CCN(C2c3ccccc3-c3ccccc32)CC1`, 20.6 µM (active).
On to `CS(=O)(=O)N(CC(O)Cn1c2ccccc2c2ccccc21)c1cccc2ccccc12` (configuration not stated), for which the Potency was 16.4 µM (active).
As to `COc1cc(CC(=O)Nc2nc(-c3ccc(F)c(F)c3)cs2)cc(OC)c1OC`, the Potency result is “inactive”.
On to `CC1CCN(C(=O)c2cc3nc(C4CC4)cc(C(F)(F)F)n3n2)CC1`, for which the Potency entry was “inactive”.
The same measure, in the same setting: with `COc1cc2ccccc2cc1C(=O)N(CCN(C)C)c1nc2c(F)cccc2s1` the entry was “inactive”; with `C=CC[C@@H](CC(=O)N[C@@H](CO)Cc1ccccc1)C(=O)NCCOC(=O)[C@@H](CC=C)CC(=O)OC(C)(C)C`, “inactive”; with `N#Cc1ccccc1NC(=O)COc1c(Br)cc(Br)c2cccnc12`, 25.9 µM (active).
The same measure, in the same setting: with `Cc1ccc(SCc2c(C(=O)N/N=C/C3CC=CCC3)nnn2-c2nonc2N)cc1` (configuration not stated) the entry was “inactive”; with `O=C(O)C(=Cc1ccccc1[N+](=O)[O-])c1ccccc1`, “inactive”.
Still for that read-out and setting: in the case of `Cc1cccn2c(=O)c3cc(C(=O)NCC4CCCO4)c(=N)n(Cc4ccc(F)cc4)c3nc12` (configuration not stated) it was 1.84 µM (active); in that of `COc1ccccc1NC(=O)CSc1nc2sc3c(c2c(=O)n1-c1ccccc1)CCN(C)C3`, “inactive”; in that of `CC(C)CC(=O)Nc1ccc(Cc2ccncc2)cc1`, “inactive”.
Consider `CC(NC(=O)c1ccc(S(=O)(=O)Nc2ccccc2)cc1)c1ccc(S(N)(=O)=O)cc1` (configuration not stated), for which the Potency result was “inactive”.
On the same count and under the same terms, with `Nc1cc(N)nc(SCC(=O)Nc2cccc(S(=O)(=O)N3CCCCC3)c2)n1` the entry was “inactive”; with `COc1ccc(-c2csc(NC(=O)COC(=O)c3ccc(Br)o3)n2)cc1`, “inactive”.
On the same count and under the same terms, with `C/C(=C\c1ccccc1)C1NC(=O)c2c(sc3c2CCCC3)N1` (configuration not stated) the figure was 20.6 µM (active); with `Cn1c(CC(=O)NNC(=O)c2ccccc2F)nc2ccccc21`, “inactive”; with `O=C(COC(=O)Cn1[nH]c(=O)c2ccccc2c1=O)Nc1ncc(Cl)cc1Cl`, “inactive”.
Same read-out and setting: with `COCCN(C(=O)C(C)N1C(=O)c2ccccc2C1=O)c1c(N)n(CC(C)C)c(=O)[nH]c1=O` (configuration not stated) the entry was “inactive”; with `COCC(=O)Nc1ccc(Br)cc1`, “inactive”; with `O=C(Nc1ccc2oc(-c3ccc4ccccc4c3)nc2c1)c1cccs1`, 5.17 µM (active).
Turning to `Cc1ccc2nc(-c3ccncc3)cc(C(=O)Nc3ccc(OC(F)F)cc3)c2c1`, the Potency is 14.6 µM (active).
Still for that read-out and setting: with `C#CCOCCOCCOCCNc1nc(N2CCN(C(=O)Cn3cc(CCO)nn3)CC2)nc(N2CCN(C(=O)[C@H](CCCCN)n3cc(CCCC)nn3)CC2)n1` the entry was “inactive”; with `Cc1ccsc1C(=O)N/N=C/c1ccc([N+](=O)[O-])cc1`, “inactive”.
The same measure, in the same setting: in the case of `CC(OC(=O)c1cc2ccccc2[nH]1)C(=O)N(C)c1ccccc1` (configuration not stated) it was “inactive”; in that of `COc1cnn(-c2ccc([N+](=O)[O-])cc2)c(=O)c1Cl`, 18.4 µM (active).
Turning to `O=C(c1cc2cc(Br)cc(Br)c2oc1=O)N1CCOCC1`, the Potency entry is “inactive”.
The same measure, in the same setting: in the case of `CCOC(=O)[C@H]1[C@H]2COc3ccc(C)cc3[C@@H]2N2C(=O)CN(Cc3ccc(F)cc3)C(=O)[C@@]12C` it was “inactive”; in that of `C/C(=N/OC(=O)c1c(-c2c(F)cccc2Cl)noc1C)c1cnccn1`, “inactive”; in that of `CCCCNc1c(-c2cccc(Sc3ccc(OC)cc3)c2)nc2ccccn12`, 18.4 µM (active).
On the same count and under the same terms, in the case of `COc1ccc(/C=N/NC(=O)c2cccc(C(F)(F)F)c2)cc1` it was “inactive”; in that of `O=C(NCc1ccccc1)C(=O)NCC1OCCN1S(=O)(=O)c1ccc(Br)cc1` (configuration not stated), “inactive”.
